Common to all, as to test: PBM; 200 nM protein, PBS
What all share (conditions): dsDNA, one strand shown

For test [1], the target named is HOXA4 (Homo sapiens, UniProt Q00056 201-287, W262R).
For test [2], the target named is HOXC10 (Homo sapiens, UniProt Q9NYD6 254-340).
Test [3] deals with HOXA4 (Homo sapiens, UniProt Q00056 201-287, R217L).
For test [4], the target named is HOXA4 (Homo sapiens, UniProt Q00056 201-287).
In test [5] the target is HOXC10 (Homo sapiens, UniProt Q9NYD6 254-340, K271E).
Test [6] has as its target HOXA4 (Homo sapiens, UniProt Q00056 201-287, W262F).
Test [7] addresses PRRX1 (Homo sapiens, UniProt P54821 80-166, F113S).
For test [8], the target named is HOXA2 (Homo sapiens, UniProt O43364 129-215, R185T).
The target in test [9] is HOXA2 (Homo sapiens, UniProt O43364 129-215, R185K).
The target in test [10] is HOXA2 (Homo sapiens, UniProt O43364 129-215, Y150S).
The target in test [11] is PRRX1 (Homo sapiens, UniProt P54821 80-166).
The target in test [12] is HOXA2 (Homo sapiens, UniProt O43364 129-215).
Test [13] concerns the target T1, PAX4 (Homo sapiens, UniProt O43316 9-242, R200K).
T1 sequence: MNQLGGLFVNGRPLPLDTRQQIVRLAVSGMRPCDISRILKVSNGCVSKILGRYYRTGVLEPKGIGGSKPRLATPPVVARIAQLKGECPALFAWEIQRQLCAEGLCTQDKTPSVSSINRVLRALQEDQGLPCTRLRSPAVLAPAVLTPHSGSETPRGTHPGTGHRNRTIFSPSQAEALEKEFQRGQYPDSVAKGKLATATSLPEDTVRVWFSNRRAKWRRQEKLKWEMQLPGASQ

In test [14] the target is T2, PAX4 (Homo sapiens, UniProt O43316 9-242).
T2 sequence: T1 sequence with K192R

Test [15] addresses MSX2 (Homo sapiens, UniProt P35548 130-214, R199I).
Test [16] addresses T3, PAX4 (Homo sapiens, UniProt O43316 9-242, R200Q).
T3 sequence: T1 sequence with K192Q

Test [17] deals with T4, PAX4 (Homo sapiens, UniProt O43316 9-242, F177V).
T4 sequence: T1 sequence with F169V, K192R

For test [18], the target named is MSX2 (Homo sapiens, UniProt P35548 130-214).
Test [19] addresses T5, PAX4 (Homo sapiens, UniProt O43316 9-242, F177Y).
T5 sequence: T1 sequence with F169Y, K192R

The target of test [20] is MSX2 (Homo sapiens, UniProt P35548 130-214, F161Y).
Test [21] has as its target T6, PAX4 (Homo sapiens, UniProt O43316 9-242, R227W).
T6 sequence: T1 sequence with K192R, R219W

Test [22] addresses ALX4 (Homo sapiens, UniProt Q9H161 200-286).
The target in test [23] is ALX4 (Homo sapiens, UniProt Q9H161 200-286, Q225E).
Test [24] has as its target T7, SIX6 (Homo sapiens, UniProt O95475 114-200, L167I).
T7 sequence: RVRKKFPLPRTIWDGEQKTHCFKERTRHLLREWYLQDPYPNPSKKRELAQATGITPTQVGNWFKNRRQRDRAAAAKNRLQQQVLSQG

The target in test [25] is T8, SIX6 (Homo sapiens, UniProt O95475 114-200, L143M).
T8 sequence: T7 sequence with L30M, I54L

Test [26] addresses T9, SIX6 (Homo sapiens, UniProt O95475 114-200, T139Q).
T9 sequence: T7 sequence with T26Q, I54L

Numbering of substitutions follows the chain as printed.

Chain of HOXA4 (Homo sapiens, UniProt Q00056 201-287, R217L) (Q00056 201-287 R217L): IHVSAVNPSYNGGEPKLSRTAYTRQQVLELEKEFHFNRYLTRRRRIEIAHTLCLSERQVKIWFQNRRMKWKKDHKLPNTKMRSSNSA
Chain of HOXA4 (Homo sapiens, UniProt Q00056 201-287) (Q00056 201-287): as the sequence (Q00056 201-287 R217L) above, with L17R counted along it
Chain of HOXA4 (Homo sapiens, UniProt Q00056 201-287, W262R) (Q00056 201-287 W262R): as the sequence (Q00056 201-287 R217L) above, with L17R, W62R counted along it
Chain of HOXA4 (Homo sapiens, UniProt Q00056 201-287, W262F) (Q00056 201-287 W262F): as the sequence (Q00056 201-287 R217L) above, with L17R, W62F counted along it
Chain of PRRX1 (Homo sapiens, UniProt P54821 80-166) (P54821 80-166): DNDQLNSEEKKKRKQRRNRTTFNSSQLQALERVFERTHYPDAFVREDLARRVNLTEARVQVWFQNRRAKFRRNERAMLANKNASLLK
Chain of HOXC10 (Homo sapiens, UniProt Q9NYD6 254-340, K271E) (Q9NYD6 254-340 K271E): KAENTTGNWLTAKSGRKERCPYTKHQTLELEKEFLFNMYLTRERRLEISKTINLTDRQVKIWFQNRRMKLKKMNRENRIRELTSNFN
Chain of PRRX1 (Homo sapiens, UniProt P54821 80-166, F113S) (P54821 80-166 F113S): as the sequence (P54821 80-166) above, with F34S counted along it
Chain of HOXC10 (Homo sapiens, UniProt Q9NYD6 254-340) (Q9NYD6 254-340): as the sequence (Q9NYD6 254-340 K271E) above, with E18K counted along it
Chain of MSX2 (Homo sapiens, UniProt P35548 130-214, R199I) (P35548 130-214 R199I): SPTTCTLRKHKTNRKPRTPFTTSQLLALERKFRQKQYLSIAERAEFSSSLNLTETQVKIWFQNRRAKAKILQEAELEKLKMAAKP
Chain of ALX4 (Homo sapiens, UniProt Q9H161 200-286) (Q9H161 200-286): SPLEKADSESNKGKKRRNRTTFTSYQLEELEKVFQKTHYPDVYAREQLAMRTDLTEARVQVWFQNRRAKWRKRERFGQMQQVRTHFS
Chain of ALX4 (Homo sapiens, UniProt Q9H161 200-286, Q225E) (Q9H161 200-286 Q225E): as the sequence (Q9H161 200-286) above, with Q26E counted along it
Chain of HOXA2 (Homo sapiens, UniProt O43364 129-215) (O43364 129-215): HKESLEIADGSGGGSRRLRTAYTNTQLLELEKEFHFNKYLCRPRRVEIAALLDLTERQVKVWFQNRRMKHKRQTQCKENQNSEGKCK
Chain of HOXA2 (Homo sapiens, UniProt O43364 129-215, Y150S) (O43364 129-215 Y150S): as the sequence (O43364 129-215) above, with Y22S counted along it
Chain of HOXA2 (Homo sapiens, UniProt O43364 129-215, R185T) (O43364 129-215 R185T): as the sequence (O43364 129-215) above, with R57T counted along it
Chain of MSX2 (Homo sapiens, UniProt P35548 130-214) (P35548 130-214): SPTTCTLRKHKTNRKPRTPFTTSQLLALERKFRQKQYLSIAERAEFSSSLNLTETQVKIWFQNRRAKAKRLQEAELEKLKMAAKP
Chain of HOXA2 (Homo sapiens, UniProt O43364 129-215, R185K) (O43364 129-215 R185K): as the sequence (O43364 129-215) above, with R57K counted along it
Chain of MSX2 (Homo sapiens, UniProt P35548 130-214, F161Y) (P35548 130-214 F161Y): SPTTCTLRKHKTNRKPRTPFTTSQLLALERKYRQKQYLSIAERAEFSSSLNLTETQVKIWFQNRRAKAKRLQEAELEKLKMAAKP

As to CCCCACGG, the binding signal in the test with HOXA4 [1] is 9.8 upbm affinity estimate (log intensity, higher = more binding, comparable within an allelic series); with HOXC10 [2], 10.1 upbm affinity estimate (log intensity, higher = more binding, comparable within an allelic series); in the test with HOXA4 [3] it was 9.68 upbm affinity estimate (log intensity, higher = more binding, comparable within an allelic series); with HOXA4 [4] it was 9.82 upbm affinity estimate (log intensity, higher = more binding, comparable within an allelic series); in the test with HOXC10 [5], 10 upbm affinity estimate (log intensity, higher = more binding, comparable within an allelic series); with HOXA4 [6] it was 9.88 upbm affinity estimate (log intensity, higher = more binding, comparable within an allelic series).
In the case of CAGGAAGG, the binding signal with HOXA4 [1] is 9.86 upbm affinity estimate (log intensity, higher = more binding, comparable within an allelic series); with PRRX1 [7], 9.25 upbm affinity estimate (log intensity, higher = more binding, comparable within an allelic series); in the test with HOXA2 [8] it was 6.96 upbm affinity estimate (log intensity, higher = more binding, comparable within an allelic series); in the test with HOXA4 [3], 9.68 upbm affinity estimate (log intensity, higher = more binding, comparable within an allelic series); with HOXA2 [9], 10.3 upbm affinity estimate (log intensity, higher = more binding, comparable within an allelic series); with HOXA4 [4], 9.59 upbm affinity estimate (log intensity, higher = more binding, comparable within an allelic series). For the same sequence, the binding signal was 10.4 upbm affinity estimate (log intensity, higher = more binding, comparable within an allelic series) with HOXA2 [10]; 9.73 upbm affinity estimate (log intensity, higher = more binding, comparable within an allelic series) in the test with HOXA4 [6]; 8.96 upbm affinity estimate (log intensity, higher = more binding, comparable within an allelic series) with PRRX1 [11]; 7.14 upbm affinity estimate (log intensity, higher = more binding, comparable within an allelic series) with HOXA2 [12].
Turning to TAATTTGA, the binding signal was 10.4 upbm affinity estimate (log intensity, higher = more binding, comparable within an allelic series) in the test with HOXA4 [1]; 11.7 upbm affinity estimate (log intensity, higher = more binding, comparable within an allelic series) with PAX4 [13]; 10.7 upbm affinity estimate (log intensity, higher = more binding, comparable within an allelic series) with PRRX1 [7]; 12.2 upbm affinity estimate (log intensity, higher = more binding, comparable within an allelic series) with PAX4 [14]; 11.4 upbm affinity estimate (log intensity, higher = more binding, comparable within an allelic series) with HOXA4 [3]; 12.2 upbm affinity estimate (log intensity, higher = more binding, comparable within an allelic series) with MSX2 [15]. For the same sequence, the binding signal is 11.9 upbm affinity estimate (log intensity, higher = more binding, comparable within an allelic series) with PAX4 [16]; 10.5 upbm affinity estimate (log intensity, higher = more binding, comparable within an allelic series) with PAX4 [17]; 12.8 upbm affinity estimate (log intensity, higher = more binding, comparable within an allelic series) in the test with HOXA4 [4]; 13.4 upbm affinity estimate (log intensity, higher = more binding, comparable within an allelic series) in the test with MSX2 [18]; 10.9 upbm affinity estimate (log intensity, higher = more binding, comparable within an allelic series) with PAX4 [19]; 13 upbm affinity estimate (log intensity, higher = more binding, comparable within an allelic series) in the test with MSX2 [20]. The binding signal with PAX4 [21] is 10.9 upbm affinity estimate (log intensity, higher = more binding, comparable within an allelic series); with HOXA4 [6] it was 10.8 upbm affinity estimate (log intensity, higher = more binding, comparable within an allelic series); in the test with PRRX1 [11] it was 13.2 upbm affinity estimate (log intensity, higher = more binding, comparable within an allelic series).
For the sequence CCCGAAGG, the binding signal is 9.83 upbm affinity estimate (log intensity, higher = more binding, comparable within an allelic series) with HOXA4 [1]; 9.96 upbm affinity estimate (log intensity, higher = more binding, comparable within an allelic series) with HOXC10 [2]; 7.8 upbm affinity estimate (log intensity, higher = more binding, comparable within an allelic series) in the test with ALX4 [22]; 8.2 upbm affinity estimate (log intensity, higher = more binding, comparable within an allelic series) with ALX4 [23]; 9.81 upbm affinity estimate (log intensity, higher = more binding, comparable within an allelic series) with HOXA4 [3]; 9.76 upbm affinity estimate (log intensity, higher = more binding, comparable within an allelic series) with HOXA4 [4]. The binding signal was 9.97 upbm affinity estimate (log intensity, higher = more binding, comparable within an allelic series) with HOXC10 [5] and 9.93 upbm affinity estimate (log intensity, higher = more binding, comparable within an allelic series) with HOXA4 [6].
GGATCACA: the binding signal with SIX6 [24] was 11.1 upbm affinity estimate (log intensity, higher = more binding, comparable within an allelic series); with SIX6 [25] it was 10.9 upbm affinity estimate (log intensity, higher = more binding, comparable within an allelic series); with SIX6 [26], 11.2 upbm affinity estimate (log intensity, higher = more binding, comparable within an allelic series).

The record behind these values is article PMC11006913.
